# Source: PubChem BioAssay (EPA / NIEHS)
# Several values for one entry are separate records, joined by “and”; a condition that tells them apart may be missing. Equal values may be shown once. Some compounds were tested as several samples or in several runs, with calls that do not always agree. Activity calls are given as the source filed them. How the source made its calls: active means hit-call score of the fitted dose curve at least 0.9, where 1 is the maximum; inactive means score below 0.9.
# Assays:
# Details in all cases: mRNA level, 48 h; actives raise or lower the signal
# [1] = read-out: adenosine kinase (ADK) gene, ADK (gene 132); experiment: LTEA_HepaRG_ADK: Life Technologies and Expression Analysis (LTEA) Assay for adenosine kinase (ADK) gene using HepaRG (AID 2283471)
# Summary of the method: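 HepaRG (human liver), 48 h chemical exposure, 8-pt half-log series, top 100 uM, 0.5% DMSO vehicle. Readout: ADK mRNA by qRT-PCR vs housekeeping genes; bidirectional curve fit relative to DMSO baseline.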
# [2] = read-out: Alpha-fetoprotein (AFP) gene, AFP (gene 174); experiment: LTEA_HepaRG_AFP: Life Technologies and Expression Analysis (LTEA) Assay for Alpha-fetoprotein (AFP) gene using HepaRG (AID 2283472)
# Summary of the method: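 qRT-PCR (Fluidigm TaqMan) readout of AFP transcript, normalized to three housekeeping genes, fitted bidirectionally against 0.5% DMSO baseline. HepaRG cells received chemicals for 48 h in serum-free induction medium, top concentration 100 uM, half-log steps.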
# BCL2L11 (gene 10018) = experiment: LTEA_HepaRG_BCL2L11: Life Technologies and Expression Analysis (LTEA) Assay for Bcl-2 (BCL2L11) gene using HepaRG (AID 2283473)
# Summary of the method: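 Read-out is BCL2L11 transcript level by qRT-PCR, normalized to three housekeeping genes and fitted bidirectionally against 0.5% DMSO vehicle. HepaRG cells received chemicals for 48 h in serum-free induction medium, 100 uM down in half-log dilutions.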
# [3] = read-out: Apolipoprotein A-V (APOA5) gene, APOA5 (gene 116519); experiment: LTEA_HepaRG_APOA5: Life Technologies and Expression Analysis (LTEA) Assay for Apolipoprotein A-V (APOA5) gene using HepaRG (AID 2283474)
# Summary of the method: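 Readout is APOA5 transcript level by qRT-PCR on Fluidigm dynamic arrays, normalized to three housekeeping genes. HepaRG cultures received chemicals for 48 h at up to 100 uM (half-log steps, 0.5% DMSO), with gain or loss scored relative to DMSO.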
# [4] = read-out: Bcl-2 (BID) gene, BID (gene 637); experiment: LTEA_HepaRG_BID: Life Technologies and Expression Analysis (LTEA) Assay for Bcl-2 (BID) gene using HepaRG (AID 2283476)
# Summary of the method: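 HepaRG, 48 h exposure, 8-pt half-log series, top 100 uM, 0.5% DMSO vehicle, duplicates. Readout: BID mRNA by TaqMan qRT-PCR; housekeeping-normalized; bidirectional curve fit vs DMSO baseline.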
# Caspase-3 (Homo sapiens) = Caspase-3 (Homo sapiens) (UniProt P42574); experiment: LTEA_HepaRG_CASP3: Life Technologies and Expression Analysis (LTEA) Assay for cysteine-aspartic acid protease (CASP3) using HepaRG (AID 2283477)
# Summary of the method: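 Read-out is CASP3 mRNA level by TaqMan qRT-PCR in human HepaRG cells after 48 h chemical exposure. Eight half-log concentrations topping at 100 uM were tested in 0.5% DMSO; gain or loss was fitted relative to DMSO.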
# [5] = read-out: Cytochrome P450 (CYP24A1), CYP24A1 (gene 1591); experiment: LTEA_HepaRG_CYP24A1: Life Technologies and Expression Analysis (LTEA) Assay for Cytochrome P450 (CYP24A1) using HepaRG (AID 2283478)
# Summary of the method: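 HepaRG, 48 h chemical exposure, 8-pt half-log CRC from 100 uM, 0.5% DMSO vehicle, duplicates. Endpoint: CYP24A1 mRNA by Fluidigm TaqMan qRT-PCR, normalized ACTB/GAPDH/POLR2A; gain/loss fit vs DMSO.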
# [6] = read-out: cysteine-aspartic acid protease (CASP8), CASP8 (gene 841); experiment: LTEA_HepaRG_CASP8: Life Technologies and Expression Analysis (LTEA) Assay for cysteine-aspartic acid protease (CASP8) using HepaRG (AID 2283480)
# Summary of the method: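 qRT-PCR readout of CASP8 mRNA, normalized to three housekeeping genes, after 48 h chemical exposure of HepaRG cells; 8-point half-log series, top 100 uM, 0.5% DMSO vehicle. Bidirectional curve fitting against DMSO baseline.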
# [7] = read-out: Cytochrome P450 (CYP2B6), CYP2B6 (gene 1555); experiment: LTEA_HepaRG_CYP2B6: Life Technologies and Expression Analysis (LTEA) Assay for Cytochrome P450 (CYP2B6) using HepaRG (AID 2283481)
# Summary of the method: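 HepaRG cells plated 48 h, switched to serum-free induction medium, then dosed 48 h (8 points, half-log from 100 uM, 0.5% DMSO). RNA isolated; CYP2B6 expression measured by qRT-PCR; gain or loss fitted relative to DMSO.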
# CYP2C8 (gene 1558) = experiment: LTEA_HepaRG_CYP2C8: Life Technologies and Expression Analysis (LTEA) Assay for CYP2C8 using HepaRG (AID 2283483)
# Summary of the method: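 HepaRG (human liver line), 48 h chemical exposure, 8-pt half-log series from 100 uM, 0.5% DMSO vehicle. Readout: CYP2C8 transcript by qRT-PCR, housekeeping-normalized. Bidirectional fit vs DMSO baseline.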
# CYP2C9 (gene 1559) = experiment: LTEA_HepaRG_CYP2C9: Life Technologies and Expression Analysis (LTEA) Assay for CYP2C9 using HepaRG (AID 2283484)
# Summary of the method: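 HepaRG, 48 h dosing, 8-pt half-log series, top 100 uM, 0.5% DMSO vehicle. Read-out: CYP2C9 transcript by TaqMan qRT-PCR, housekeeping-normalized (ACTB/GAPDH/POLR2A). Gain or loss fitted vs DMSO baseline.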
# CYP2E1 (gene 1571) = experiment: LTEA_HepaRG_CYP2E1: Life Technologies and Expression Analysis (LTEA) Assay for CYP2E1 using HepaRG (AID 2283485)
# Summary of the method: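 CYP2E1 transcript was measured by TaqMan qRT-PCR in human HepaRG cultures after 48 h chemical exposure (top 100 uM, half-log steps, 0.5% DMSO vehicle). Housekeeping-gene normalization; gain or loss fitted relative to DMSO baseline.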
# CYP4A11 (gene 1579) = experiment: LTEA_HepaRG_CYP4A11: Life Technologies and Expression Analysis (LTEA) Assay for CYP4A11 using HepaRG (AID 2283486)
# Summary of the method: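 HepaRG, 48 h chem exposure, 8 conc (100 uM top, half-log), 0.5% DMSO vehicle; qRT-PCR readout, housekeeping-gene normalized; bidirectional curve fit vs DMSO baseline.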
# [8] = read-out: Cytochrome P450 3A4 (Homo sapiens) (UniProt P08684); experiment: LTEA_HepaRG_CYP3A4: Life Technologies and Expression Analysis (LTEA) Assay for CYP3A4 using HepaRG (AID 2283487)
# Summary of the method: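 CYP3A4 transcript measured by TaqMan qRT-PCR and normalized to three housekeeping genes after 48 h chemical exposure of human HepaRG cells. Top concentration 100 uM, half-log steps, 0.5% DMSO vehicle; gain or loss fitted against DMSO baseline.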
# [9] = read-out: DNA damage-inducible transcript 3 (DDIT3), DDIT3 (gene 1649); experiment: LTEA_HepaRG_DDIT3: Life Technologies and Expression Analysis (LTEA) Assay for DNA damage-inducible transcript 3 (DDIT3) using HepaRG (AID 2283488)
# Summary of the method: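 qRT-PCR readout (Fluidigm TaqMan), housekeeping-normalized to ACTB, GAPDH, POLR2A. HepaRG cells, 48 h exposure, 8-point half-log series from 100 uM in 0.5% DMSO, duplicates. Gain or loss of signal fitted against DMSO baseline.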
# [10] = read-out: Pro-epidermal growth factor (Homo sapiens) (UniProt P01133); experiment: LTEA_HepaRG_EGF: Life Technologies and Expression Analysis (LTEA) Assay for Epidermal growth factor (EGF) using HepaRG (AID 2283489)
# Summary of the method: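 HepaRG, 48 h dosing, 100 uM top, half-log x8, 0.5% DMSO. Readout: TaqMan qRT-PCR (Fluidigm array), housekeeping-normalized. Gain or loss of signal fit vs DMSO.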
# [11] = read-out: Early growth response protein 1 (EGR1) transcription factor, EGR1 (gene 1958); experiment: LTEA_HepaRG_EGR1: Life Technologies and Expression Analysis (LTEA) Assay for Early growth response protein 1 (EGR1) transcription factor using HepaRG (AID 2283490)
# Summary of the method: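 HepaRG, 48 h exposure, 8-pt half-log series from 100 uM, 0.5% DMSO vehicle; EGR1 transcript by TaqMan qRT-PCR (Fluidigm array), housekeeping-normalized; bidirectional fit relative to DMSO baseline.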
# [12] = read-out: Apoptosis regulator Bcl-2 (Homo sapiens) (UniProt P10415); experiment: LTEA_HepaRG_BCL2: Life Technologies and Expression Analysis (LTEA) Assay for Bcl-2 gene using HepaRG (AID 2283475)
# Summary of the method: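 qRT-PCR read-out (Fluidigm TaqMan) of BCL2 transcript, normalised to three housekeeping genes, after 48 h chemical exposure of HepaRG cells; 8-point half-log series, top 100 uM, 0.5% DMSO vehicle. Gain or loss of signal fitted relative to DMSO baseline.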
# [13] = read-out: Cytochrome P450 2C19 (Homo sapiens) (UniProt P33261); experiment: LTEA_HepaRG_CYP2C19: Life Technologies and Expression Analysis (LTEA) Assay for CYP2C19 using HepaRG (AID 2283482)
# Summary of the method: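 Transcript levels of CYP2C19 were quantified by qRT-PCR after HepaRG cells were treated for 48 hours with test chemicals up to 100 uM (eight half-log concentrations, 0.5% DMSO vehicle). Gain or loss of signal was fitted relative to DMSO.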
# Cytochrome P450 3A4 (Homo sapiens), sequence (P08684 whole entry, looked up): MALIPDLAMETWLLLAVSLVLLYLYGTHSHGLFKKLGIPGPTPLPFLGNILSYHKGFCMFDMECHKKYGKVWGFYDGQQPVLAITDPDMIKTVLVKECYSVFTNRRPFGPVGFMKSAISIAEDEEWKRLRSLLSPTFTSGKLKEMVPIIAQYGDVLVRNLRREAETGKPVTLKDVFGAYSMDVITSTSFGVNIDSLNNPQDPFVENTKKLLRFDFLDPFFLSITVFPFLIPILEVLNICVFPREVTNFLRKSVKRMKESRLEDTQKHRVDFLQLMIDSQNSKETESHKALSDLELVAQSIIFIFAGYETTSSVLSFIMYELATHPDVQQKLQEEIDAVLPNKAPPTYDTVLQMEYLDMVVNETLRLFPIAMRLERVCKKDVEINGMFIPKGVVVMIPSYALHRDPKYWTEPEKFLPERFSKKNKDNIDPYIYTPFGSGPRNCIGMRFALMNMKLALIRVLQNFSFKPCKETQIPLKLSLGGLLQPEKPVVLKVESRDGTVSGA
# Caspase-3 (Homo sapiens), sequence (P42574 whole entry, looked up): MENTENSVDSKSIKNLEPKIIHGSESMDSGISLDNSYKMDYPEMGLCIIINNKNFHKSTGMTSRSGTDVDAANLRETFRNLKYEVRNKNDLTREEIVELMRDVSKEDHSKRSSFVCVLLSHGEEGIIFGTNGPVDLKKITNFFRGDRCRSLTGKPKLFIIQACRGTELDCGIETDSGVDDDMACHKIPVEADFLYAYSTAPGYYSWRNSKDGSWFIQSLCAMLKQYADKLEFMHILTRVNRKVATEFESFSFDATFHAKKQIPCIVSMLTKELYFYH
# Cytochrome P450 2C19 (Homo sapiens), sequence (P33261 whole entry, looked up): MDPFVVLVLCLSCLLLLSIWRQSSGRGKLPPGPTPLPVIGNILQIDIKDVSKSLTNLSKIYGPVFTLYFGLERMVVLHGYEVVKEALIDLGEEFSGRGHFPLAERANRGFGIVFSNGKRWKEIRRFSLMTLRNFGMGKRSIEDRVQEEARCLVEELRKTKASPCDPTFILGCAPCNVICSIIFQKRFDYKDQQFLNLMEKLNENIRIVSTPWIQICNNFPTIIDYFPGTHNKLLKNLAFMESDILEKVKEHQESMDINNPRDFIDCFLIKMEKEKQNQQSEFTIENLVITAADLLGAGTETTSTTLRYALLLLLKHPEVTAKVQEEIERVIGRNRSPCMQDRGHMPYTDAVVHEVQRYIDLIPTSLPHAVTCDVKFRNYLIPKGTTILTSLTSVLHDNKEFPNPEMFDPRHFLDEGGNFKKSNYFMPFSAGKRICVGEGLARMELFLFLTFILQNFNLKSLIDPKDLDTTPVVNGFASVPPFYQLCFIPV
# Apoptosis regulator Bcl-2 (Homo sapiens), sequence (P10415 whole entry, looked up): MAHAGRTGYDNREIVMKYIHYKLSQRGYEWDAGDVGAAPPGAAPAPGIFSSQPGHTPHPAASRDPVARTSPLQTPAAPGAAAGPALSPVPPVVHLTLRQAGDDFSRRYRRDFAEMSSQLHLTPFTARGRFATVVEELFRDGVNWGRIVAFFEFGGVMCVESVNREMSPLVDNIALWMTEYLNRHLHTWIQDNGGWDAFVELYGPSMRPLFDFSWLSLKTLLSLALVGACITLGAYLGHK
structure (smiles),measurement,setting,value
C#CCN1C(=O)COc2cc(F)c(N3C(=O)C4=C(CCCC4)C3=O)cc21,outcome,[1],inactive
same,AC50,[2],40.4 µM (active)
same,outcome,BCL2L11 (gene 10018),inactive
same,AC50,[3],23.1 µM (active)
same,outcome,[4],inactive
same,outcome,Caspase-3 (Homo sapiens),inactive
same,outcome,[5],inactive
same,outcome,[6],inactive
same,AC50,[7],0.84 µM (active)
same,outcome,CYP2C8 (gene 1558),inactive
same,outcome,CYP2C9 (gene 1559),inactive
same,AC50,CYP2E1 (gene 1571),26.1 µM (active)
same,AC50,CYP4A11 (gene 1579),20.5 µM (active)
same,AC50,[8],3.65 µM (active)
same,outcome,[9],inactive
same,outcome,[10],inactive
same,AC50,[11],12 µM (active)
O=S(=O)(O)C(F)(F)C(F)(F)C(F)(F)C(F)(F)C(F)(F)C(F)(F)C(F)(F)C(F)(F)F,AC50,[1],12.8 µM (active)
same,outcome,[1],inactive
same,outcome,BCL2L11 (gene 10018),inactive
same,AC50,[3],34.1 µM (active)
same,outcome,[3],inactive
same,outcome,[4],inactive
same,AC50,Caspase-3 (Homo sapiens),22.1 µM (active)
same,outcome,Caspase-3 (Homo sapiens),inactive
same,AC50,[5],0.00316 µM (active)
same,outcome,[5],inactive
same,AC50,[6],34.5 µM (active)
same,outcome,[6],inactive
same,AC50,[7],88.9 µM (active) [middle of 4 runs]
same,AC50,CYP2C9 (gene 1559),80.2 µM (active) and 88.7 µM (active)
same,outcome,CYP2C9 (gene 1559),inactive
same,AC50,CYP2E1 (gene 1571),61.1 µM (active) [middle of 4 runs]
same,outcome,[8],inactive
same,AC50,[9],60.1 µM (active) [middle of 4 runs]
same,outcome,[10],inactive
same,AC50,[11],50 µM (active) and 7.35 µM (active)
same,outcome,[11],inactive
CCOC1Oc2ccc(OS(C)(=O)=O)cc2C1(C)C (configuration not stated),outcome,[1],inactive
same,outcome,BCL2L11 (gene 10018),inactive
same,AC50,[3],77 µM (active)
same,AC50,[12],82.1 µM (active)
same,outcome,[4],inactive
same,outcome,Caspase-3 (Homo sapiens),inactive
same,outcome,[5],inactive
same,outcome,[6],inactive
same,AC50,[7],91.3 µM (active)
same,AC50,CYP2C9 (gene 1559),82 µM (active)
same,AC50,CYP2E1 (gene 1571),62.6 µM (active)
same,AC50,CYP4A11 (gene 1579),69.1 µM (active)
same,AC50,[8],11.8 µM (active)
same,AC50,[9],93 µM (active)
same,outcome,[10],inactive
same,outcome,[11],inactive
COP(=S)(OC)Oc1ccc([N+](=O)[O-])cc1,outcome,[1],inactive
same,outcome,BCL2L11 (gene 10018),inactive
same,outcome,[3],inactive
same,outcome,[4],inactive
same,outcome,Caspase-3 (Homo sapiens),inactive
same,outcome,[5],inactive
same,outcome,[6],inactive
same,AC50,[7],15.7 µM (active)
same,AC50,[13],50 µM (active)
same,outcome,CYP2C9 (gene 1559),inactive
same,outcome,CYP2E1 (gene 1571),inactive
same,outcome,CYP4A11 (gene 1579),inactive
same,outcome,[8],inactive
same,outcome,[9],inactive
same,outcome,[10],inactive
same,outcome,[11],inactive
COP(=O)(OC)OC=C(Cl)Cl,outcome,[1],inactive
same,outcome,BCL2L11 (gene 10018),inactive
same,outcome,[3],inactive
same,outcome,[12],inactive
same,outcome,[4],inactive
same,outcome,Caspase-3 (Homo sapiens),inactive
same,outcome,[5],inactive
same,outcome,[6],inactive
same,AC50,[7],6.48 µM (active)
same,outcome,[13],inactive
same,outcome,CYP2C9 (gene 1559),inactive
same,outcome,CYP2E1 (gene 1571),inactive
same,outcome,CYP4A11 (gene 1579),inactive
same,outcome,[8],inactive
same,outcome,[9],inactive
same,outcome,[10],inactive
same,outcome,[11],inactive
